This is an account of results in ChEMBL document CHEMBL1201862, “PubChem BioAssay data set” (2004).

In all, about 400,000 compounds went through this assay and about 2,100 (0.53%) were called active. Roughly 14% stayed inconclusive and do not appear here. The rule behind the calls is not given here. What follows is part of a selection rich in actives, with near analogues and random picks from the rest.

In the assay the target is Ataxin-2 (Homo sapiens) (UniProt Q99700). The assay can be described thus: qHTS for Inhibitors of ATXN expression. It counts as functional.
Sequence of Ataxin-2 (Homo sapiens) (Q99700 whole entry): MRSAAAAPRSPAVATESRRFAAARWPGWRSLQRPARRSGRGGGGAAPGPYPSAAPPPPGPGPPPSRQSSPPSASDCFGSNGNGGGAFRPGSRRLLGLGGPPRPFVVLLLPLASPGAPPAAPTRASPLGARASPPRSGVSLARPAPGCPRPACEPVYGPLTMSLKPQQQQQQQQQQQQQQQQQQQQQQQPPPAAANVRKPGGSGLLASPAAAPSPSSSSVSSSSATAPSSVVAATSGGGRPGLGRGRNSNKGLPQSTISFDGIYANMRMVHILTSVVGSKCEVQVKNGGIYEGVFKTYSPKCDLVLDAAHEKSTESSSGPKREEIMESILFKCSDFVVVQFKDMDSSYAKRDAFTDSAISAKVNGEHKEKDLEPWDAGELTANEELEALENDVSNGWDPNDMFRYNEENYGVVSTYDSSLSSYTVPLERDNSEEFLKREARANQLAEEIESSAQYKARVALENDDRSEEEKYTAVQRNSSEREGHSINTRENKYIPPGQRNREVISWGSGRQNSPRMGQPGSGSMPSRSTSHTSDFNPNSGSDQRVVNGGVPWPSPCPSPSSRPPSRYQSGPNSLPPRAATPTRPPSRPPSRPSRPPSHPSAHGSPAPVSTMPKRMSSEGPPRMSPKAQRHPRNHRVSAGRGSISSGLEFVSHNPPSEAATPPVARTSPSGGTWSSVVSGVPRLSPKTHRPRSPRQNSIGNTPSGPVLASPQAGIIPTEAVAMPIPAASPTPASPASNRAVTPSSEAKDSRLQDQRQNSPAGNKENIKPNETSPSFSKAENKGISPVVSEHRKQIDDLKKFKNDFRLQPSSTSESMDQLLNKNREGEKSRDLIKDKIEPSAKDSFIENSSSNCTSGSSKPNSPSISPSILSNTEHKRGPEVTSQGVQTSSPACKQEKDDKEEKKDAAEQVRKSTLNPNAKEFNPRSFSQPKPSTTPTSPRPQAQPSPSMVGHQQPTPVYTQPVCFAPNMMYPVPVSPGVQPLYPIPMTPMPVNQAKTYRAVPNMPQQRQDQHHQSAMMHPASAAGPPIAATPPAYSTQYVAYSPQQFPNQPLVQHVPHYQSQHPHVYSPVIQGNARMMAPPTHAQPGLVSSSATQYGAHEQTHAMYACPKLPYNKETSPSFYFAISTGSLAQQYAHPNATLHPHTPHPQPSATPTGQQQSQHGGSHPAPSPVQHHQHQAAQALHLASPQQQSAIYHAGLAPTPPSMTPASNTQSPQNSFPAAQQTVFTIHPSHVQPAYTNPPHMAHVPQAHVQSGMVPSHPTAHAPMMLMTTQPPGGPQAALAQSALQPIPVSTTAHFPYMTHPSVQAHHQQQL
Regarding `Cc1cc(O)cc2c1C(=O)/C(=C/c1ccco1)O2`, the Potency entry is “inactive”. As for `O=C(Nc1ccc(C(=O)NCCCN2CCN(c3ccc(F)cc3)CC2)cc1)C1=CSCCO1`, the Potency result was “inactive”.

As to `Cc1cc(=O)oc2cc(NS(=O)(=O)c3ccc(F)cc3)ccc12`, the Potency entry was “inactive”. The entry for `CCn1nc(C)c(/C=N/NC(=O)c2nc3nc(C)cc(C)n3n2)c1C` is “inactive”; for `COc1ccc(C(=O)NNC(=O)c2ccc3ccccc3n2)cc1` it is 17.8 µM (active).

Regarding `CC(C)c1ccc(CNc2nc(NCC3CC3)nc3ccsc23)cc1`, the Potency is 28.2 µM (active). Regarding `CCOc1ccc(CCNC(=O)CSCc2ccc(C)cc2)cc1OCC`, the Potency result was “inactive”.

For `CCOC(=O)C1(CCOC)CCCCC1=O` (stereo unspecified), the Potency entry was “inactive”.

Take `CCOC(=O)CSC1=NC(=O)/C(=C\c2ccc(OC(C)=O)cc2)S1`: the Potency was 28.2 µM (active). The entry for `O=C(c1ccc2nc(-c3ccccc3)c(-c3ccccc3)nc2c1)N1CCCCC1` is “inactive”. The entry for `COc1ccccc1C(=O)N(Cc1cc2cc3c(cc2nc1N(C)C)OCO3)CC1CCCO1` (stereo unspecified) is “inactive”; for `CC(C)N1CCc2c(sc(NC(=O)c3cc4cc([N+](=O)[O-])ccc4s3)c2C(N)=O)C1` it is 29.9 µM (active). As to `CCCCCCc1cc2cc(S(=O)(=O)c3ccc(F)cc3)c(=O)oc2cc1O`, the Potency result is “inactive”. On to `C=CC[C@H](CC(=O)N(CCO)Cc1ccccc1)C(=O)N[C@@H](COC(=O)[C@@H](CC=C)CC(=O)OC(C)(C)C)Cc1c[nH]c2ccccc12`, for which the Potency is 25.1 µM (active).

As for `CNc1cncc(-c2ccc(S(C)(=O)=O)cc2)n1`, the Potency result is “inactive”. Turning to `Cc1nc2ccccc2c2oc(C(=O)NCC3COc4ccccc4O3)cc12` (stereo unspecified), the Potency was 35.5 µM (active).

`O=C(c1cccc(Cl)c1)N(Cc1ccco1)C1CCS(=O)(=O)C1` (stereo unspecified): the Potency entry was “inactive”.

Regarding `CN(C(=O)COC(=O)c1cc2ccccc2cc1O)c1ccccc1`, the Potency result is “inactive”. For `Cc1ccc(CNC(=O)c2c(Nc3c(C)cccc3C)sc(C(=O)c3ccccc3)c2N)cc1`, the Potency was 39.8 µM (active).

Regarding `CCOCCCn1c(=N)c(C(=O)NCC2CCCO2)cc2c(=O)n3cccc(C)c3nc21` (stereo unspecified), the Potency entry was “inactive”. Take `Cc1cc2[nH]c3c(c[n+](C)c4ccccc34)c2cc1C`: the Potency is 31.6 µM (active). As for `O=C(Nc1ccc(Cl)cn1)c1ccccc1SCc1ccccc1`, the Potency entry was “inactive”. The entry for `COc1cc2oc3cc(C#Cc4ccc(N)cc4)ccc3c(=O)c2cc1OC` is “inactive”; for `OCCCc1nc2n(n1)C(c1cccc(Cl)c1)C=C(c1ccccc1)N2` (stereo unspecified) it is “inactive”. Turning to `Cc1c(S(=O)(=O)N2CCN(c3cccc(C(F)(F)F)c3)CC2)c(=O)n(C)c(=O)n1C`, the Potency entry is “inactive”.

Turning to `CCCCN1C(C(=O)Nc2cc(C)on2)=C(O)c2ccccc2S1(=O)=O`, the Potency result is “inactive”.

As to `CCCCN(CC)CCNC(=O)c1cc2c(-c3ccc(Cl)cc3)nn(C)c2s1`, the Potency is 39.8 µM (active). The value for `O=C(CCCCC(=O)NN=Cc1ccc2c(c1)CCC2)NN=Cc1ccc2c(c1)CCC2` was “inactive”. Take `O=C(O)c1cccc(N2C(=O)c3cc4cccc(Br)c4cc3C2=O)c1`: the Potency entry was “inactive”. With `COc1ccccc1NC(=O)c1sc2nc(C)c(C(=O)Nc3ccc(Cl)cc3)c(-c3ccc(Br)cc3)c2c1N`, the Potency entry was “inactive”. Consider `COc1ccc(C2CC(c3ccccc3F)=NN2c2ccc(S(N)(=O)=O)cc2)cc1` (stereo unspecified), for which the Potency result is “inactive”.
